HT1080 IDH1KD tx = toxicity to HT-1080 IDH1 knockdown cells (counter line); HT-1080 IDH1 knockdown viability, ATP luminescence, 48 h; Potency, µM (highest dose often 46.1 µM), usual class: cytotoxic; hit rate 2% among 360,000
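Luminescent ATP read-out (CellTiter-Glo, 10 min at room temperature) after 48 h compound exposure at 37 °C gave viability of IDH1-knockdown HT-1080 cells. Activity was normalised to DMSO and cell-free wells, then fitted as concentration-response curves.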
DT40 TDP1 no CPT = qHTS for Inhibitors of human tyrosyl-DNA phosphodiesterase 1 (TDP1): qHTS in cells in absence of CPT; hit rate 15% among 420,000; AID 686978, 2013; Potency, µM (highest dose often 46.2 µM), hits mostly inhibitors; DT40 Tdp1-/- hTDP1 cells, no CPT, ATP luminescence, 48 h; note: nearly all actives have a fitted effect of over 55% in size
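Growth kinetics read by CellTiter-Glo luminescence after ≥48 hr at 37 °C. Cells: DT40 Tdp1-/- stably carrying human TDP1, 400 per well, compound exposure in the absence of CPT (DMSO vehicle).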
HT1080NT lethal = kills 2HG-producing HT-1080-NT fibrosarcoma cells; HT-1080-NT fibrosarcoma viability, CellTiter-Glo ATP luminescence, 48 h; Potency, µM (top dose mostly 46.1 µM), hits mostly cytotoxic; hit rate 1.6% among 360,000; AID 686970;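 note: NT is the 2HG producing partner of a matched IDH1 knockdown line; nearly all actives have a fitted effect of over 55% in size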
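Luminescent CellTiter-Glo readout after 48 hours of compound exposure at 37 degrees C defined viability of HT-1080-NT cells. Activity was normalized to DMSO wells and cell-free media wells; concentration-response curves were fitted and assigned curve classes.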
DT40 TDP1 CPT = DT40-hTDP1 cell growth loss with CPT. chicken DT40 Tdp1-/-;hTDP1 cells + 20 nM CPT, ATP luminescence, 48 h. Potency, µM (doses to about 46.2 µM), most hits filed as inhibitors. hit rate 12% among 420,000. AID 686979; note: nearly all actives have a fitted effect of over 55% in size
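Chicken DT40 Tdp1-/- cells complemented with human TDP1, 400 cells/well, exposed to compounds plus 20 nM camptothecin for at least 48 h at 37 C; viability read as ATP content by CellTiter-Glo luminescence.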
IL-1B inflam inh = blocks inflammasome-driven IL-1 beta release; activity change, % at 57.5 µM; hit rate 4.7% among 360,000; THP-1 LPS/ATP IL-1B secretion, AlphaLISA, 16 h; hits give low values; in the data active = activity change below about -50%; inconclusive = mostly about -30% to -49%
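THP-1 cells pretreated 1 hr with compounds (up to 57.5 uM final), then stimulated with LPS (250 ng/mL final) plus ATP (1.25 mM final); secreted IL-1B measured by AlphaLISA after 16 hr, decreased signal indicating inhibition.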
Large screens that a line does not name were inactive. This is a sample that favours compounds with a hit; in the whole collection about 19% have one here. Unless noted, calls come from the whole dose curve; as a rule, active = well fitted curve in the direction sought with a large enough effect; inconclusive = small, poorly fitted or top-dose-only effect, or another doubt; inactive = no such curve, though single readings can be large; an effect the other way counts as inactive or inconclusive.

COc1ccc(-c2nc(N)nc(N)n2)c(O)c1	DT40 TDP1 no CPT 16µM, DT40 TDP1 CPT 15µM
COc1ccc2o/c(=N\O)c(C(=O)Nc3ccccc3OC)cc2c1	DT40 TDP1 no CPT 5.8µM, DT40 TDP1 CPT 3.7µM
CCN(Cc1ccc(OC)c(F)c1)C(=O)/C=C/c1ccc(S(=O)(=O)N2CCOCC2)cc1	DT40 TDP1 no CPT 23µM, DT40 TDP1 CPT inconclusive
CC(C)NC(=O)C1CCN(Cc2cccc(OCc3ccccc3)c2)CC1	DT40 TDP1 CPT inconclusive
CCCCn1c(=NC(=O)c2cc3ccccc3o2)c(C(=O)OCC)cc2c(=O)n3ccccc3nc21	none (no result: HT1080 IDH1KD tx, HT1080NT lethal, IL-1B inflam inh)
O=C(N/C(=C/c1ccccc1Cl)C(=O)N1CCCCC1)c1ccco1	DT40 TDP1 no CPT inconclusive
Cc1ccc(OCCCCn2cnc3ccccc32)c(C)c1	DT40 TDP1 no CPT 8.2µM, DT40 TDP1 CPT 13µM
COC(=O)N1CCN(S(=O)(=O)c2ccc(F)cc2)CC1	DT40 TDP1 CPT inconclusive
COC(=O)c1ccccc1NC(=O)CSc1nnc(-c2cccnc2)o1	none
Cc1ccc2c(c1)=N/C(=N\c1[nH]c(O)c3ccccc13)N=2	HT1080 IDH1KD tx inconclusive, DT40 TDP1 no CPT 3.7µM, HT1080NT lethal 23µM, DT40 TDP1 CPT 4.1µM, IL-1B inflam inh -102
COc1ccc(-c2cc3ccc(O)c(CN4CCCCC4C)c3oc2=O)cc1OC (stereo unspecified)	DT40 TDP1 CPT inconclusive (no result: HT1080 IDH1KD tx, HT1080NT lethal, IL-1B inflam inh)
CCOC(=O)C1=C(C)NC(=S)NC1c1ccsc1 (stereo unspecified)	none
Cc1cccc(C)c1NC(=O)C(c1ccccc1OC(F)(F)F)N1CCN(C/C=C/c2ccccc2)CC1 (stereo unspecified)	HT1080 IDH1KD tx inconclusive, DT40 TDP1 no CPT 15µM, HT1080NT lethal inconclusive, DT40 TDP1 CPT 16µM, IL-1B inflam inh inconclusive
N#CCS(=O)(=O)c1ccccc1	none
COc1cc2c(cc1OC)C(c1ccccc1)CC2=O (stereo unspecified)	none
CCN1C[C@@H]2[C@@H]3C(=O)N(Cc4ccccc4)C(=O)[C@@H]3[C@](CC)(C(=O)OC)N2C1=NCc1ccccc1	none
COc1ccc(NC(=S)N2CCN(S(=O)(=O)c3ccccc3)CC2)cc1OC	none
CSCCC(C(=O)Nc1c(C)cccc1C)n1c(-c2cnc(C)cn2)nc2ccccc21 (stereo unspecified)	DT40 TDP1 no CPT 16.4µM, DT40 TDP1 CPT inconclusive
C=CCc1c(C)nc2ccc(C(=O)OCC)cc2c1Cl	DT40 TDP1 CPT inconclusive
Cc1ccc(NC(=O)Cn2cnc3cc([N+](=O)[O-])ccc3c2=O)cc1	none
COc1cc2[nH]c(=O)n(CCCC(=O)NCc3ccccc3)c(=O)c2cc1OC	none (no result: HT1080 IDH1KD tx, HT1080NT lethal, IL-1B inflam inh)
Cc1ccsc1C(=O)Nc1nnc(-c2ccco2)o1	HT1080 IDH1KD tx inconclusive, DT40 TDP1 CPT inconclusive
CCOc1ccc(-c2cnc(NCc3ccc(C(F)(F)F)cc3)n2C)cc1	DT40 TDP1 no CPT 5.8µM, DT40 TDP1 CPT 5.2µM (no result: HT1080 IDH1KD tx, HT1080NT lethal, IL-1B inflam inh)
COCCNC(=O)c1cc(OC)c(OC)cc1[N+](=O)[O-]	none
O=C1[C@H](Cc2ccccc2)NCCCC[C@H](c2ccc(Cl)cc2)N1Cc1ccc(Cl)cc1	DT40 TDP1 no CPT 18.4µM, DT40 TDP1 CPT 23.1µM, IL-1B inflam inh inconclusive
COc1cccc2cc(C(=O)NCc3ccco3)c(=Nc3ccc(C(=O)O)cc3)oc12	DT40 TDP1 no CPT 16µM, HT1080NT lethal inconclusive, DT40 TDP1 CPT inconclusive, IL-1B inflam inh -85
CCOC(=O)N1CCN(C(=O)c2cn(CC(C)C)c(=O)c3c2c2ccccc2n3C)CC1	DT40 TDP1 no CPT inconclusive, DT40 TDP1 CPT inconclusive
CC(C)Oc1cccc(C(=O)C2CCCN(C(=O)c3ccc4c(c3)OCO4)C2)c1 (stereo unspecified)	DT40 TDP1 no CPT inconclusive, DT40 TDP1 CPT inconclusive
CSc1nncc(=O)[nH]1	DT40 TDP1 no CPT 23µM, DT40 TDP1 CPT inconclusive
COc1ccc(CCN2CCCn3c2nc2c3c(=O)n(CC(C)C)c(=O)n2C)cc1OC	DT40 TDP1 no CPT 13µM, DT40 TDP1 CPT 21µM
COc1ccc2cc(C#CC3=CC(=O)C[C@H](c4ccc(F)cc4)C3)ccc2c1	HT1080 IDH1KD tx inconclusive, DT40 TDP1 no CPT inconclusive, HT1080NT lethal inconclusive, DT40 TDP1 CPT inconclusive, IL-1B inflam inh -75.8
COC(=O)[C@H](Cc1ccccc1)NC(=O)C1CCN(C(=O)[C@H](C)NS(=O)(=O)c2ccc(C)cc2)CC1	IL-1B inflam inh -50
CN1CCN(c2ncnc3ccc(-c4cccnc4)cc23)CC1	DT40 TDP1 no CPT inconclusive, DT40 TDP1 CPT 16µM (no result: HT1080 IDH1KD tx, HT1080NT lethal, IL-1B inflam inh)
Cc1c(NC(=S)NC(=O)c2cc3ccccc3o2)c(=O)n(-c2ccccc2)n1C	none
COc1ccc(C(C(=O)Nc2ccc(F)cc2)N(C(=O)Cn2nnc3ccccc32)C2CC2)cc1 (stereo unspecified)	DT40 TDP1 no CPT inconclusive, IL-1B inflam inh -72
Cc1cccc(-c2cccc(NC(=O)C3CCCN(C(=O)c4csc(C)n4)C3)c2)c1 (stereo unspecified)	HT1080 IDH1KD tx inconclusive, DT40 TDP1 no CPT 1.3µM, DT40 TDP1 CPT 1.5µM, IL-1B inflam inh inconclusive
O=C(NC1CCCCC1)N1CCN(Cc2ccco2)CC1	none
CCCc1oc2ccc(NS(=O)(=O)c3ccc(OC)cc3)cc2c1C(=O)OCC	DT40 TDP1 no CPT 1.2µM, DT40 TDP1 CPT 1.8µM (no result: HT1080 IDH1KD tx, HT1080NT lethal, IL-1B inflam inh)
O=C1SC(SC(=Nc2ccccc2)Nc2ccccc2)C(=O)N1c1ccccc1 (stereo unspecified)	DT40 TDP1 no CPT inconclusive, DT40 TDP1 CPT 14.6µM
CCc1cc(Cn2nc(-c3ccccc3)cc2C(=O)NCc2cccs2)on1	DT40 TDP1 no CPT inconclusive, HT1080NT lethal inconclusive, DT40 TDP1 CPT 16µM, IL-1B inflam inh -73
Cc1nn2c(=O)cc(COC(=O)c3ccccc3NC(=O)C3CCCCC3)nc2s1	none (no result: HT1080 IDH1KD tx, HT1080NT lethal, IL-1B inflam inh)
COC(=O)[C@@]1(Cc2ccc(OC)cc2)[C@H]2c3cc(C(=O)N(C)C)n(Cc4ccc(OC(F)(F)F)cc4)c3C[C@H]2CN1C(=O)c1ccccc1	DT40 TDP1 no CPT 21µM, DT40 TDP1 CPT 21µM, IL-1B inflam inh -62
CCc1ccc(NC(=O)C2CCCN(S(=O)(=O)c3ccc(F)cc3)C2)cc1 (stereo unspecified)	DT40 TDP1 no CPT 7.31µM, DT40 TDP1 CPT 8.2µM (no result: HT1080 IDH1KD tx, HT1080NT lethal, IL-1B inflam inh)
Cc1c(Cl)cccc1NC(=O)c1ncn[nH]1	none

High-throughput results (PubChem BioAssay)
